# From article PMC7862700, “An all-to-all approach to the identification of sequence-specific readers for epigenetic DNA modifications on cytosine”
# Legend:
# Assay in all cases: DAPPL (digital affinity profiling via proximity ligation, sequencing); 10 mM Tris-HCl pH 7.5, 50 mM NaCl, 1 mM DTT, 4% glycerol, room temperature, 30 min; GST-TFs on glutathione beads, 16-mer random dsDNA library, 0.1% formaldehyde crosslink after washing; high values mean tight binding
# FLI1 = target: T1, FLI1 (Homo sapiens, UniProt Q01543 1-452); settings: protein: recombinant; tags: N-terminal GST; dsDNA, one strand shown
# T1 sequence: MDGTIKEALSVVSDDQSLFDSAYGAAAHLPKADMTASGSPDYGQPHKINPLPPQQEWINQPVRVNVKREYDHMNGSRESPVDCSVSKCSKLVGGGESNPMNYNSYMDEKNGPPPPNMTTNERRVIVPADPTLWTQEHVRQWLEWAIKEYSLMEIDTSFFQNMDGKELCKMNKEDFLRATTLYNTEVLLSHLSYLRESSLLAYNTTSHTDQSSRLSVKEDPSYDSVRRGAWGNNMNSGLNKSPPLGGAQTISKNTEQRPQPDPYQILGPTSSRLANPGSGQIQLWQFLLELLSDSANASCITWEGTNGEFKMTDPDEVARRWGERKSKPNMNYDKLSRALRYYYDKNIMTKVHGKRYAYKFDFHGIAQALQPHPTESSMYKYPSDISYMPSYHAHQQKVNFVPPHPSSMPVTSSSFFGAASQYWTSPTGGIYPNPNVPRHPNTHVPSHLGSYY
# Outline: (§1)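 Pools were built from human transcription factors expressed in yeast as GST fusions, captured on glutathione beads and DNA-barcoded, along with a tag-only sample. Incubation with 200 nmole of a 16-mer random double-stranded DNA library lasted 30 min at room temperature in Tris/NaCl/DTT/glycerol buffer, and was followed by washing, 0.1% formaldehyde crosslinking, proximity ligation, PCR amplification and Illumina NextSeq500 sequencing. Binding signal is the quotient of each hexamer's read frequency for a factor and its frequency for the tag-only sample.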
# ELK1 = target: T2, ELK1 (Homo sapiens, UniProt P19419 1-428); settings: protein: recombinant; tags: N-terminal GST; dsDNA, one strand shown
# T2 sequence: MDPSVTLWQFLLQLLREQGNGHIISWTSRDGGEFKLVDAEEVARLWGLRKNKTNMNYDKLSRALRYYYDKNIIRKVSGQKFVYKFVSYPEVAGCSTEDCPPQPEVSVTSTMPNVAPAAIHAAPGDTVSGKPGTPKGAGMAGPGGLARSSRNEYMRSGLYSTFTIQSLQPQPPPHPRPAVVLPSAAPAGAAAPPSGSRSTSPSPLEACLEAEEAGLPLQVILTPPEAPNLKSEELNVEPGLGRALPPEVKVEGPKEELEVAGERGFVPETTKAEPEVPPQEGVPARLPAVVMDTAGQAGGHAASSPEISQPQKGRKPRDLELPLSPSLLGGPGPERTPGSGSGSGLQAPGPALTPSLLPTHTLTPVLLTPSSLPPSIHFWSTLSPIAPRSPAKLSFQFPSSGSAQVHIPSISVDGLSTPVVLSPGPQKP
# Outline: as §1
# GABPA = target: T3, GABPA (Homo sapiens, UniProt Q06546 1-454); settings: protein: recombinant; tags: N-terminal GST; dsDNA, one strand shown
# T3 sequence: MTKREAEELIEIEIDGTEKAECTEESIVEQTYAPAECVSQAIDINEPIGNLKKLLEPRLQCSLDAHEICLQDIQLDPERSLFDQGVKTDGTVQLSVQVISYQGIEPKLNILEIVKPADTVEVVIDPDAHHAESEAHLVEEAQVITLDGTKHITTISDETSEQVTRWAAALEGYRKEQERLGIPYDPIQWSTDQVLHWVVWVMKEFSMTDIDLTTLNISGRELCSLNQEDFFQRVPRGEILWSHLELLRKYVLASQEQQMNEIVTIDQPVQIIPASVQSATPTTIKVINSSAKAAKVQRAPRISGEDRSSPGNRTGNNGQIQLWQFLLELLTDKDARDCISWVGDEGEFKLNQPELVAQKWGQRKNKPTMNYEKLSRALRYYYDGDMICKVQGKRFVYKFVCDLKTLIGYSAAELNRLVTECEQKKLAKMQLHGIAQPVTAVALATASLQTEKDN
# Outline: as §1
# ERG = target: T4, ERG (Homo sapiens, UniProt P11308 1-479); settings: protein: recombinant; tags: N-terminal GST; dsDNA, one strand shown
# T4 sequence: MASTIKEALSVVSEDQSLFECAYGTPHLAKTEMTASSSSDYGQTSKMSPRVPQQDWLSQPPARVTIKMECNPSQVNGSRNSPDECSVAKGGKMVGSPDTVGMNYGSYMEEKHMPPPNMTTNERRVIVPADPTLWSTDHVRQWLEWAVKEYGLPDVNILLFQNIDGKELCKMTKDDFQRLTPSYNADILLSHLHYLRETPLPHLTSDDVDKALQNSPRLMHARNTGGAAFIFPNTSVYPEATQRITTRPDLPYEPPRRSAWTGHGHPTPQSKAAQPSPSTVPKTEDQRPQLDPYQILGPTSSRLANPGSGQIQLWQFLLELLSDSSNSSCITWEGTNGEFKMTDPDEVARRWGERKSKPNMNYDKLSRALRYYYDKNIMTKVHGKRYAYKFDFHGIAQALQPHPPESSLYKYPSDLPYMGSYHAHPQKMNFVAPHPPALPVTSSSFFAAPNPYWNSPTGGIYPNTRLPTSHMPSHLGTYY
# Outline: as §1
# ELF1 = ELF1 (Homo sapiens, UniProt P32519 1-619); settings: protein: recombinant; tags: N-terminal GST; dsDNA, one strand shown
# Sequence of ELF1 (P32519 whole entry): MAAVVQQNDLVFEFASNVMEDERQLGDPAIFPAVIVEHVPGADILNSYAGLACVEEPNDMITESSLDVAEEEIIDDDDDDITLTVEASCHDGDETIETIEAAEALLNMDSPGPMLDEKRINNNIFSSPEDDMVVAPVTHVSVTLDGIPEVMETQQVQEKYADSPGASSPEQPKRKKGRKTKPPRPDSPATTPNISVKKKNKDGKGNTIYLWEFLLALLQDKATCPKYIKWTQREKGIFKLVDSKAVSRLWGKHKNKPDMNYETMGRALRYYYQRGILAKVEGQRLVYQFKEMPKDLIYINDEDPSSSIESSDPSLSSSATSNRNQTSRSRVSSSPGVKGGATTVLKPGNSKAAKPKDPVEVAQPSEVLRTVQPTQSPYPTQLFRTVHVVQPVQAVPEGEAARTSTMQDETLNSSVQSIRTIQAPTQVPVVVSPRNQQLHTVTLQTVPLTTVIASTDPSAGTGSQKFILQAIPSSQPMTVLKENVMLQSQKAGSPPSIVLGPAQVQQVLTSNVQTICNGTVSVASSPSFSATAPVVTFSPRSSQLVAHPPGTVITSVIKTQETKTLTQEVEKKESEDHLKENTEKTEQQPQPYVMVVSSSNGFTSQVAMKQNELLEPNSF
# Outline: as §1
# EHF = target: T5, EHF (Homo sapiens, UniProt Q9NZC4 1-300); settings: protein: recombinant; tags: N-terminal GST; dsDNA, one strand shown
# T5 sequence: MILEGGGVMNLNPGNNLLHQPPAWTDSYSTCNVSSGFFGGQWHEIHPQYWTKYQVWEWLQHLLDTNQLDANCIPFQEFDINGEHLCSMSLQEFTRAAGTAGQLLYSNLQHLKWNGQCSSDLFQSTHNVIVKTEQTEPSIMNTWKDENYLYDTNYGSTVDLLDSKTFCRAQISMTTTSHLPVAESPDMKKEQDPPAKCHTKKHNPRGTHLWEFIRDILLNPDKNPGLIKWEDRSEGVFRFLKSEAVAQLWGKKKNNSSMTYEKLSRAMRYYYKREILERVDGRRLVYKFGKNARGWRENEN
# Outline: as §1
# SPI1 = SPI1 (Homo sapiens, UniProt P17947 1-270); settings: protein: recombinant; tags: N-terminal GST; dsDNA, one strand shown
# Outline: as §1
# SPIB = SPIB (Homo sapiens, UniProt Q01892 1-262); settings: protein: recombinant; tags: N-terminal GST; dsDNA, one strand shown
# Sequence of SPIB (Q01892 whole entry): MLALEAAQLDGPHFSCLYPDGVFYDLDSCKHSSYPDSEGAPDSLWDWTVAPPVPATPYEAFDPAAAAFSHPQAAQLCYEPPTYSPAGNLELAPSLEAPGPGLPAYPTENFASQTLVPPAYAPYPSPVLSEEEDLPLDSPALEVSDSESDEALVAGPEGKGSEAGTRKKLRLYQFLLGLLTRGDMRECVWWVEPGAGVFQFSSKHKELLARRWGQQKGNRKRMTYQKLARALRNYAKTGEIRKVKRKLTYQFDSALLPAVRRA
# Outline: as §1
# ELK3 = target: T6, ELK3 (Homo sapiens, UniProt P41970 1-407); settings: protein: recombinant; tags: N-terminal GST; dsDNA, one strand shown
# T6 sequence: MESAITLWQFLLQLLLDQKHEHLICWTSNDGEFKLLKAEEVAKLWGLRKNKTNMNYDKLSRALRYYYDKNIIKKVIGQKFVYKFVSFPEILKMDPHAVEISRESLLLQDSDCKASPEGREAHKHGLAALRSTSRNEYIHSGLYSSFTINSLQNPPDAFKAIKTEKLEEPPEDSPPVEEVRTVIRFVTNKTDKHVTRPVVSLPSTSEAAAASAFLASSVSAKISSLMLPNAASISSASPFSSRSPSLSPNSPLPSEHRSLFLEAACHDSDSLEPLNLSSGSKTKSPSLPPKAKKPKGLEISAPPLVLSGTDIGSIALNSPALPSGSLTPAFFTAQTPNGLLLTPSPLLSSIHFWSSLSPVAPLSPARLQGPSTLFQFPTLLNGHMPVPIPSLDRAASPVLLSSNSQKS
# Outline: as §1
# FEV = target: T7, FEV (Homo sapiens, UniProt Q99581 1-238); settings: protein: recombinant; tags: N-terminal GST; dsDNA, one strand shown
# T7 sequence: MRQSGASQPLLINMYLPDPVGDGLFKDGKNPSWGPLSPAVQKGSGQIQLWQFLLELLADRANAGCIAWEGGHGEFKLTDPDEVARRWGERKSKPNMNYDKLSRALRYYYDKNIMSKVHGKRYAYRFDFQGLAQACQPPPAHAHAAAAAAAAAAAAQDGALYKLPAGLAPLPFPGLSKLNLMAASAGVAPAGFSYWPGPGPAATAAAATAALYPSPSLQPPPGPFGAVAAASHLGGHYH
# Outline: as §1
# ETV5 = ETV5 (Homo sapiens, UniProt P41161 1-510); settings: protein: recombinant; tags: N-terminal GST; dsDNA, one strand shown
# Sequence of ETV5 (P41161 whole entry): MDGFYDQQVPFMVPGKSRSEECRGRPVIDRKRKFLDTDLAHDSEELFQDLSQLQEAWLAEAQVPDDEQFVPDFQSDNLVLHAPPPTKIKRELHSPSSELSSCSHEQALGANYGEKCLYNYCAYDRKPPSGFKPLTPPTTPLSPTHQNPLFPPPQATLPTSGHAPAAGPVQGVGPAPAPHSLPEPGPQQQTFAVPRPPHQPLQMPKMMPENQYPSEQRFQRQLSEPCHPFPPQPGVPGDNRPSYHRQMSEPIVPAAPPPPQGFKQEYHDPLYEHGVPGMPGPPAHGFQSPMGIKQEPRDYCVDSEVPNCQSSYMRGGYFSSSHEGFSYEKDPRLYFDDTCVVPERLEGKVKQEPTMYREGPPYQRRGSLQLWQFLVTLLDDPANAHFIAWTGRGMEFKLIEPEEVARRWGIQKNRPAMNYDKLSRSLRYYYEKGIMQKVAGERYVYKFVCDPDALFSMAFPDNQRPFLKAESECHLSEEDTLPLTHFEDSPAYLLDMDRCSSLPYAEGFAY
# Outline: as §1
# HSF1 = HSF1 (Homo sapiens, UniProt Q00613 1-529); settings: protein: recombinant; tags: N-terminal GST; chain copies: 3; dsDNA, one strand shown
# Sequence of HSF1 (Q00613 whole entry): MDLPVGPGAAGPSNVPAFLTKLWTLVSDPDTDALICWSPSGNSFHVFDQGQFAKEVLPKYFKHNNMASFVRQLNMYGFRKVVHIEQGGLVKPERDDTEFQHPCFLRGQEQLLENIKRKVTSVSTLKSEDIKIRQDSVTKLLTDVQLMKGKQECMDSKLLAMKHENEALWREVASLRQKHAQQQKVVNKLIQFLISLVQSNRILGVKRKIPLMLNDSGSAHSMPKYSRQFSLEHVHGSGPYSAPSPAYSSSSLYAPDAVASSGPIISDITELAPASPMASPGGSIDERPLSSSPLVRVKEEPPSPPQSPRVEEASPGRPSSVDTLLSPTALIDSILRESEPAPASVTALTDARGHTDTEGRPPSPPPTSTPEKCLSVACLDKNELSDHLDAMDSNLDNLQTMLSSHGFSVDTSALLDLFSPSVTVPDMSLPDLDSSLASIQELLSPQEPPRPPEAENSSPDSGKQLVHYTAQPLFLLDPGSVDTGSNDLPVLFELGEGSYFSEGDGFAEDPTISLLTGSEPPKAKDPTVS
# Outline: as §1
# SPIC = target: T8, SPIC (Homo sapiens, UniProt Q8N5J4 1-248); settings: protein: recombinant; tags: N-terminal GST; dsDNA, one strand shown
# T8 sequence: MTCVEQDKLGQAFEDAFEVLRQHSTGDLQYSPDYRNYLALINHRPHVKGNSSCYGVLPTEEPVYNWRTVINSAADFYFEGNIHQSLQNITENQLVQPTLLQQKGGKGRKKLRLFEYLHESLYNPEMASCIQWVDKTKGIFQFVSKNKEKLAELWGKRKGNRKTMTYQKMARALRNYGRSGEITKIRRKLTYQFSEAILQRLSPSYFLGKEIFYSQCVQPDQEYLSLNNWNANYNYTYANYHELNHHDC
# Outline: as §1
# ELF4 = ELF4 (Homo sapiens, UniProt Q99607 1-663); settings: protein: recombinant; tags: N-terminal GST; dsDNA, one strand shown
# Sequence of ELF4 (Q99607 whole entry): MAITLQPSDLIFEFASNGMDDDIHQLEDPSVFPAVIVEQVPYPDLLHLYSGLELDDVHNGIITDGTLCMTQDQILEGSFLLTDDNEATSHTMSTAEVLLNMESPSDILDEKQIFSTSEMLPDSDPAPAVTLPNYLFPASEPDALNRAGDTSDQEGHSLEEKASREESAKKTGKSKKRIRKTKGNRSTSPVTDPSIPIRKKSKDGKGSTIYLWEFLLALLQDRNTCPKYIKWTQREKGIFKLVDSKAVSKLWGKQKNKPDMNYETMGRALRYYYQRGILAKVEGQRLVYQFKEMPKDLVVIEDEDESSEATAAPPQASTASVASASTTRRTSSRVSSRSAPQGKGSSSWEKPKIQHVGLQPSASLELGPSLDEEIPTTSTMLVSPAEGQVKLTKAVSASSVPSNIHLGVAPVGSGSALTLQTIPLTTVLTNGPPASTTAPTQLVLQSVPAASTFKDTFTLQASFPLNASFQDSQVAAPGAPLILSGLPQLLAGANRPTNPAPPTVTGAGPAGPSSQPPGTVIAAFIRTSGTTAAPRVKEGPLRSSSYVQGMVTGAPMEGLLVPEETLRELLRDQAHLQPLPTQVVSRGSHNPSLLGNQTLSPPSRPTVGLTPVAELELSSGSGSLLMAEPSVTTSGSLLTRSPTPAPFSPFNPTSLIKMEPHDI
# Outline: as §1
# ELK4 = target: T9, ELK4 (Homo sapiens, UniProt P28324-2 1-405); settings: protein: recombinant; tags: N-terminal GST; dsDNA, one strand shown
# T9 sequence: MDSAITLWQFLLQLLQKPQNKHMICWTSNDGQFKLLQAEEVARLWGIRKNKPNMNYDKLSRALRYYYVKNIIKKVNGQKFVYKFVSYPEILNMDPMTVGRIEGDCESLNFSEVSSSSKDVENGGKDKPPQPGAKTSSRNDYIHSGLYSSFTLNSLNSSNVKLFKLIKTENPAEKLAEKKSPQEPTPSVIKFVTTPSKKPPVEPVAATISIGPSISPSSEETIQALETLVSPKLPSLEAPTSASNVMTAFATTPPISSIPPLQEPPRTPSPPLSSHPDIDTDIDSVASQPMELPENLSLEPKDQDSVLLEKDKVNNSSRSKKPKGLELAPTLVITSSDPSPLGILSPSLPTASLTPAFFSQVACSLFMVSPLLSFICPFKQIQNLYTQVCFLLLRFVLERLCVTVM
# Outline: as §1
# ETV2 = target: T10, ETV2 (Homo sapiens, UniProt O00321 1-342); settings: protein: recombinant; tags: N-terminal GST; dsDNA, one strand shown
# T10 sequence: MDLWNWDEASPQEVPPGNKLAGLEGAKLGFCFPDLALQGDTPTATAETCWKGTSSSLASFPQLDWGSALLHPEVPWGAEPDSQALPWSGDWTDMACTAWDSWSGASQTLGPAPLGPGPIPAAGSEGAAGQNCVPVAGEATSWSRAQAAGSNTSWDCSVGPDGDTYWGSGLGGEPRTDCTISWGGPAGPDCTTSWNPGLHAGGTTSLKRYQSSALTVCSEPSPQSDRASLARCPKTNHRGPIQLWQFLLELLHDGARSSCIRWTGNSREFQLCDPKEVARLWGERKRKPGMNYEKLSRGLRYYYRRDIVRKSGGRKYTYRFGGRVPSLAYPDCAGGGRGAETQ
# Outline: as §1
# ELF3 = target: T11, ELF3 (Homo sapiens, UniProt P78545 1-371); settings: protein: recombinant; tags: N-terminal GST; dsDNA, one strand shown
# T11 sequence: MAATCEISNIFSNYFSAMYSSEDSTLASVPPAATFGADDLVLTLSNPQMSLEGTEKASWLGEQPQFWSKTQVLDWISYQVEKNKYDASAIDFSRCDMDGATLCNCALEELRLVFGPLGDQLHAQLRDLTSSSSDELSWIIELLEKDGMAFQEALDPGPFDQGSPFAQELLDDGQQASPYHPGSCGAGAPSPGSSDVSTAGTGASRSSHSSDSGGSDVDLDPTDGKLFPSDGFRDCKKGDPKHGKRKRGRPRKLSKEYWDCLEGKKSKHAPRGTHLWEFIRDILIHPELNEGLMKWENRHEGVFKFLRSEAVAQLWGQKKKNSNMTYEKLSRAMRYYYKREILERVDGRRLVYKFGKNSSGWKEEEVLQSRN
# Outline: as §1
# CRX = CRX (Homo sapiens, UniProt O43186 1-299); settings: protein: recombinant; tags: N-terminal GST; dsDNA, one strand shown
# Sequence of CRX (O43186 whole entry): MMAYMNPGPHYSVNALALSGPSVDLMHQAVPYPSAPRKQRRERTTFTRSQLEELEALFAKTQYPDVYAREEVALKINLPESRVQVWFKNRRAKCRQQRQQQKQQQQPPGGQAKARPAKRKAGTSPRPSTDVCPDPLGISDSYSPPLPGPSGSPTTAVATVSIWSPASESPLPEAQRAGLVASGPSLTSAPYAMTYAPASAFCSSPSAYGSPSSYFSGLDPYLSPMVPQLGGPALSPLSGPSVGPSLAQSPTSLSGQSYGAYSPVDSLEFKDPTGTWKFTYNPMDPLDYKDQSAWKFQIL
# Outline: as §1
# ETV1 = ETV1 (Homo sapiens, UniProt P50549 1-477); settings: protein: recombinant; tags: N-terminal GST; dsDNA, one strand shown
# Sequence of ETV1 (P50549 whole entry): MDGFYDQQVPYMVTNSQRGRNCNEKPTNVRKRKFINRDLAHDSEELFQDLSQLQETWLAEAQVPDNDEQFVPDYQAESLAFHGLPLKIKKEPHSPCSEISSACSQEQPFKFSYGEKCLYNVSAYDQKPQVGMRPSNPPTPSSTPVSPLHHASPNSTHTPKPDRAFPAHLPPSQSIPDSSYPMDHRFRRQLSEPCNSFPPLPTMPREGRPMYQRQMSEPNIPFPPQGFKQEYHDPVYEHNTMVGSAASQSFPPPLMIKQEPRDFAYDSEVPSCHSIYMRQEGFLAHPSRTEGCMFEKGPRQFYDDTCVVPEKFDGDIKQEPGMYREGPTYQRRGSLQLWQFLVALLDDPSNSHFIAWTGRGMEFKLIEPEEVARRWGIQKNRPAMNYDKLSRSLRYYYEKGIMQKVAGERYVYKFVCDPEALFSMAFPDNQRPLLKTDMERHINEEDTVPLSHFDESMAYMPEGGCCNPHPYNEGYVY
# Outline: as §1
sequence,measurement,setting,value
CCTTCA,binding signal,FLI1,"1.49 fold enrichment (6-mer frequency, TF over GST control)"
same,binding signal,ELK1,"1.43 fold enrichment (6-mer frequency, TF over GST control)"
same,binding signal,GABPA,"1.46 fold enrichment (6-mer frequency, TF over GST control)"
same,binding signal,ERG,"1.45 fold enrichment (6-mer frequency, TF over GST control)"
same,binding signal,ELF1,"1.51 fold enrichment (6-mer frequency, TF over GST control)"
same,binding signal,EHF,"1.26 fold enrichment (6-mer frequency, TF over GST control)"
same,binding signal,SPI1,"1.36 fold enrichment (6-mer frequency, TF over GST control)"
same,binding signal,SPIB,"1.46 fold enrichment (6-mer frequency, TF over GST control)"
same,binding signal,ELK3,"1.16 fold enrichment (6-mer frequency, TF over GST control)"
same,binding signal,FEV,"1.48 fold enrichment (6-mer frequency, TF over GST control)"
same,binding signal,ETV5,"1.45 fold enrichment (6-mer frequency, TF over GST control)"
same,binding signal,HSF1,"1.36 fold enrichment (6-mer frequency, TF over GST control)"
same,binding signal,SPIC,"1.31 fold enrichment (6-mer frequency, TF over GST control)"
same,binding signal,ELF4,"1.42 fold enrichment (6-mer frequency, TF over GST control)"
same,binding signal,ELK4,"1.69 fold enrichment (6-mer frequency, TF over GST control)"
same,binding signal,ETV2,"1.49 fold enrichment (6-mer frequency, TF over GST control)"
same,binding signal,ELF3,"1.4 fold enrichment (6-mer frequency, TF over GST control)"
same,binding signal,CRX,"1.34 fold enrichment (6-mer frequency, TF over GST control)"
same,binding signal,ETV1,"1.55 fold enrichment (6-mer frequency, TF over GST control)"
